Screening results: PubChem, National Center for Advancing Translational Sciences (NCATS)
L3MBTL1 block – L3MBTL1 (human) inhibition; Q9Y468; AlphaScreen L3MBTL1–H3K9me1 peptide binding; Potency, µM (doses to about 57.1 µM), actives largely listed as inhibitors; 230,000 compounds, 0.66% hits; AID 485360; note: nearly all actives have a fitted effect of over 60% in size
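L3MBTL1 50 nM + b-AHA-H3(1-15)K9me1 75 nM, 30 min RT; compound added, 30 min RT; streptavidin donor/Ni-chelate acceptor beads 10 ug/mL each final, 30 min RT dark; AlphaScreen read.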
G9a block – blocks human histone lysine methyltransferase G9a; AID 504332; Potency, µM (doses to about 102 µM), actives largely listed as inhibitors; Q96KQ7; 350,000 compounds, 8.8% hits; G9a H3K9 monomethylation, AlphaScreen, 2 h; note: nearly all actives have a fitted effect of over 75% in size
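Methyltransferase reactions run at room temperature for 2 h (20 nM enzyme, 500 nM biotin-H3K9 peptide, 20 uM SAM) after a 15 min compound preincubation; product detected by AlphaScreen beads and anti-H3K9me1 antibody.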
BAZ2B inh – blocks human BAZ2B | AlphaScreen BAZ2B-H3K14Ac peptide displacement | Q9UIF8 | Potency, µM (doses to about 114 µM), most hits filed as inhibitors | 360,000 compounds, 4.4% hits | AID 504333; note: nearly all actives have a fitted effect of over 60% in size
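Multi-concentration screen (max 110 uM) measuring displacement of acetylated histone H3 peptide from BAZ2B by AlphaScreen, using 50 nM protein, 50 nM peptide and 10 ug/mL streptavidin donor plus Ni-chelate acceptor beads.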
JMJD2A Tudor inh – inhibitors of human JMJD2A Tudor domain; O75164; Potency, µM (doses to about 114 µM), usual class: inhibitors; 390,000 compounds, 4.4% hits; AlphaScreen JMJD2A-Tudor / H3K4me3 peptide binding; note: nearly all actives have a fitted effect of over 50% in size
Target sequence (O75164 whole entry, looked up, the tested form may be a part): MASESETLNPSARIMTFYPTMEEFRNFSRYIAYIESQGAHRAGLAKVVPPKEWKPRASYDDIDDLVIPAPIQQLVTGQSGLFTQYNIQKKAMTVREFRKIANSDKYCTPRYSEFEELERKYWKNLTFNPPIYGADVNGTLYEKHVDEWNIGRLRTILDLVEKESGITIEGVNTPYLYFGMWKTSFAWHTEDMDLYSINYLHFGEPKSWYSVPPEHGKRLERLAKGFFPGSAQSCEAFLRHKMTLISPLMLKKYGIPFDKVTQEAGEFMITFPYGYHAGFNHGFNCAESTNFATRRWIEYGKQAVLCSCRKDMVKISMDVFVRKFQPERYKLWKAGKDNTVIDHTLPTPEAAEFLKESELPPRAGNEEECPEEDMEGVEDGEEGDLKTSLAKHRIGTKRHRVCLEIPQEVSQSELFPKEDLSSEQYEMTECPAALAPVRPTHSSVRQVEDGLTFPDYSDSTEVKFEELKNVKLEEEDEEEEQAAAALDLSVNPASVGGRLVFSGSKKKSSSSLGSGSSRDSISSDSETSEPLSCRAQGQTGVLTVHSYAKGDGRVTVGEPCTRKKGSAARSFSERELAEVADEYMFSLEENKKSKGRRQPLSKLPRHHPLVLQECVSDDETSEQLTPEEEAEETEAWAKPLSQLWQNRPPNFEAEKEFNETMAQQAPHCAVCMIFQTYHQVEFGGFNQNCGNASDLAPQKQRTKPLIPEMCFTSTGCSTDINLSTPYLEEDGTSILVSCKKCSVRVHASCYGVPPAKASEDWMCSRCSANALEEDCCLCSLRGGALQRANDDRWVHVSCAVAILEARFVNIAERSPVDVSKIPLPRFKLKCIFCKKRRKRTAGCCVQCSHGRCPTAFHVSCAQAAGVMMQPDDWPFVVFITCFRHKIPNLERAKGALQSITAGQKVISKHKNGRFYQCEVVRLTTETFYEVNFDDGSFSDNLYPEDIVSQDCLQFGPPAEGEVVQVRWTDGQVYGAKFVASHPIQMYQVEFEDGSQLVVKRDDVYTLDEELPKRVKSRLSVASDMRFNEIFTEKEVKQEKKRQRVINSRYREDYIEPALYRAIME
HP1b binding inh – inhibitors of HP1-beta chromodomain binding to methylated histone tails. P83916. AlphaScreen HP1-beta / biotin-H3K9me3 peptide binding. Potency, µM (doses to about 114 µM), usual class: inhibitors. 390,000 compounds, 0.56% hits. AID 540317; note: nearly all actives have a fitted effect of over 70% in size
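AlphaScreen: HP1-beta (50 nM) preformed 30 min with biotin-H3(1-18)K9me3 peptide (50 nM) in PBS pH 7.4, 0.01% Tween-20. Compound added for 30 min at RT, then streptavidin donor/nickel chelate acceptor beads (10 ug/mL) for 30 min.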
PI5P4K alpha inh – PI5P4K alpha (human) kinase inhibition. max response, %. 330,000 compounds, 1.2% hits. PI5P4Kalpha enzyme, ADP-Glo luminescence, 60 min; active compounds read low. P48426. AID 652105; active = max response of -50% or lower; inconclusive = between -30% and -50%; inactive = -30% or higher; note: value at the top dose of about 77 µM
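Enzyme plus substrate dispensed, test compounds pinned in, then ATP (5 microM final) added. After 60 min at RT, ADP-Glo reagent 1 for 45 min and reagent 2 for 30 min preceded luminescence imaging.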
Numbers stand for hits; . = inactive; ? = inconclusive; / = not tested or not shown; [ ] = dose if it differs, or a comment. Only some compounds are listed: those with a hit (about 11% of all), similar ones and a draw of the others. Unless noted, calls come from the whole dose curve; as a rule, active = well fitted inhibition curve with a large enough effect; inconclusive = small, poorly fitted or top-dose-only effect; inactive = no such curve, though single readings can be large or run the other way.

SMILES	L3MBTL1 block	G9a block	BAZ2B inh	JMJD2A Tudor inh	HP1b binding inh	PI5P4K alpha inh
CCc1ccccc1NC(=O)Cn1c(=O)oc2ccccc21	/	.	.	.	.	/
O=S(=O)(c1ccc(C(F)(F)F)cc1)N1CCN(c2nc(-c3ccccc3)nc3ccccc23)CC1	/	/	/	.	.	/
Cc1ccc(-c2nc3ccccc3[nH]2)cc1NC(=O)c1ccc2c(c1)OCO2	.	?	.	.	.	/
Cc1cccc(-n2nnc(-c3nc(-c4cccs4)no3)c2N)c1C	/	.	.	.	.	/
CCN1CCCc2cc(CN(CCN3CCOCC3)C(=S)Nc3ccccc3C)ccc21	/	.	.	.[11.4 µM]	.	.
CC(=O)NC1C(=O)N(Cc2ccccc2)c2ccc(Br)cc21 (stereo not given)	/	40µM	.	.[11.4 µM]	.	.
Cc1ccc(N2C(=O)[C@@H]3[C@H](C2=O)[C@H]2C=CC=NN2[C@@H]3C(=O)Nc2ccc(Cl)cc2)cc1	.	3.16µM	50.1µM	.	.	.
O=C1C(=O)N(Cc2ccco2)C(c2cccc(Cl)c2)/C1=C(\O)c1ccc2c(c1)OCCO2 (stereo not given)	.	?	?	79µM	.	.
CCOc1ccc(S(=O)(=O)N/N=C2/CC(c3ccccc3)Oc3ccccc32)cc1 (stereo not given)	/	7.9µM	.	.	.	.
COc1ccc(-c2[nH]c(-c3ccc(O)cc3)nc2-c2ccccc2)cc1	/	?	10µM	63µM	.	/
CCN1CCCc2cc(CN(CCN3CCOCC3)C(=S)Nc3ccccc3OC)ccc21	.	25.1µM	39.8µM	39.8µM	.	.
O=C(NC1CCCC1)c1c[nH]c2ccc(S(=O)(=O)Nc3cccc(C(F)(F)F)c3)cc2c1=O	/	.	/	?	.	/
CC1CCC(NC(=O)c2ccc(CS(=O)(=O)c3ccc(Cl)cc3)o2)CC1 (stereo not given)	/	.	.	.	.	/
Cc1cc(C)n2nc(SCC(=O)Nc3c(C)n(C)n(-c4ccccc4)c3=O)nc2n1	.	45µM	?	.	.	.
O=c1[nH]c(-c2ccccc2)c(-c2ccccc2)nc1[N+](=O)[O-]	/	50µM	.	.	.	.
O=S(=O)(Nc1nc2ccccc2nc1Cl)c1ccccc1C(F)(F)F	/	70.8µM	.	.	.	.
CCn1c(SCC(=O)Nc2cc(NC(C)=O)ccc2OC)nnc1-c1ccncc1	.	.	.	/	/	/
COc1ccc(-c2nc(SCC(=O)NCc3ccco3)c(-c3ccccc3)[nH]2)cc1OC	/	44.7µM	?	?	.	.
O=C(O)CN1CCN(c2ncc(C(F)(F)F)cc2Cl)CC1	.	50µM	.	.	.	.
CC1(c2ccc3c(c2)OCCO3)NC(=O)N(CC(=O)c2ccc[nH]2)C1=O (stereo not given)	.	.	?	.	.	-53
Cc1cc(C)n(NC(=S)NC2CCCC2)c(=O)c1C#N	.	.	.	11µM	.	.
COc1ccc(-n2c(=O)c(CCc3ccccc3)nc3cnc(N4CCN(C)CC4)nc32)cc1	/	.[0.501 µM]	/	/	/	/
CCCc1ccc(OC(=O)c2sc3ncn(Cc4cccc(F)c4)c(=O)c3c2C)cc1	/	.	.	.	.	/
O=C(/C=C/c1c(F)cccc1Cl)Nc1ccc(S(=O)(=O)Nc2ncccn2)cc1	/	?	.	.	.	.
COc1ccc(N2CCN(C(=O)CSc3nc(-c4ccc(C(C)C)cc4)no3)CC2)cc1	/	.	.	.	.	/
SMILES	L3MBTL1 block	G9a block	BAZ2B inh	JMJD2A Tudor inh	HP1b binding inh	PI5P4K alpha inh
O=C1NC(=Nc2ccccc2Cl)S/C1=C\c1cc([N+](=O)[O-])ccc1O	.	35.5µM	?	?	.	-67.0
Cc1ccccc1Nc1nc(C#N)nc(NC2CCCC2)n1	/	/	/	.	/	/
CCOC(=O)c1ccc(N2C(=O)CC(NC3CCN(C(=O)c4ccc(F)cc4)CC3)C2=O)cc1 (stereo not given)	.	45µM	.	.	.	.
CCOC(=O)N1CCC(N2CCN(S(=O)(=O)CC)CC2)CC1	.	?	.	4.47µM	?	/
COc1ccc(C#Cc2c[nH]c(=O)c3cncnc23)cc1OC	/	/	/	.	.	/
O=C(CCn1c(=O)oc2ccccc21)N1CCCCCC1	.	.	.	.	.	.
COc1ccc(CCNC(=O)c2ccc3c(c2)c(C)c(C)n3Cc2ccc(F)cc2)c(OC)c1OC	/	.	.	?	.	/
CCn1c(=O)c(C(=O)NCc2cccnc2)c(O)c2ccccc21	.	.	.	40µM	.	.
